# Target: T1, Arginase-2, mitochondrial (Homo sapiens) (UniProt P78540)
# T1 sequence (whole entry): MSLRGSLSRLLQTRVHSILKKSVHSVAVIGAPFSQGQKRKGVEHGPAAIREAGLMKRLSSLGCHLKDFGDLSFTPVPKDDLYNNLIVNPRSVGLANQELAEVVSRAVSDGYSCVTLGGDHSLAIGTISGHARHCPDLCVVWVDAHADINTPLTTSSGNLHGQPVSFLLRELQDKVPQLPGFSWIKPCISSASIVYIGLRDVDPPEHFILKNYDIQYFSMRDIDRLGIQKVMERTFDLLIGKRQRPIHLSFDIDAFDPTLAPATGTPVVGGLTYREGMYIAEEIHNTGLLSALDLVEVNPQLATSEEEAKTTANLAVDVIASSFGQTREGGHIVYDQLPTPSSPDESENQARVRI
# Assay: in vitro enzyme assay to detect the production of urea directly proportional to the activity of Arginase II
# Type: functional
# Set-up: scale not given: in the data most compounds retested in dose-response had high values
# Settings: 33.3 µM
row,SMILES,Percent Effect
1,Cn1cnnc1C1CCCN(C(=O)c2cc(Cl)c3c(c2)OCO3)C1 (stereo not given),2.22%
2,NC(=O)c1ccc(S(=O)(=O)NC(=O)COc2ccc3c(c2)CCC3)cc1,0.82%
3,Cc1ccccc1N1CCN(C(=O)c2ccc[nH]2)C(C)C1 (stereo not given),-2.45%
4,CC(C)c1cc(NC(=O)CN2CCC(N3CCNC3=O)CC2)on1,1.02%
5,O=S(=O)(CCNC1CCc2ncnn2C1)c1ccccc1 (stereo not given),-1.43%
6,c1ccc(-c2nc(CN3CCOC(Cn4cccn4)C3)no2)cc1 (stereo not given),4.43%
7,COc1ncccc1CNC(=O)NCCNC(=O)c1ccco1,1.33%
8,c1cnc(N2CCC3(CC2)CN(CC2CC2)c2ccccc23)nc1,-2.28%
9,CN(C)S(=O)(=O)N1CCN(C(=O)c2ccc3ccn(C)c3c2)CC1,8.74%
10,Cc1ccc(C(CNC(=O)NCc2cc[nH]n2)N2CCOCC2)o1 (stereo not given),0.82%
11,COCCc1noc(CN2CCCCC2Cn2cc(C)cn2)n1 (stereo not given),-1.23%
12,O=C(COCc1ccccc1)N1CCC(OCc2cccnc2)CC1,-0.35%
13,CCc1n[nH]c(C2CN(C(=O)c3nc(C)ncc3Cl)CCO2)n1 (stereo not given),1.43%
14,COc1cc(CNC(=O)C2CC(=O)N(C(C)C)C2)ccn1 (stereo not given),2.05%
15,O=C(Cc1cccs1)N1CC[C@H]2[C@@H]1CCC(=O)N2c1cccnc1,1.37%
16,CS(=O)(=O)NCc1ncn2c1CN(C(=O)CC1CCCC1)CCC2,-0.81%
17,CCOCC1CC2(CCN(C(=O)c3ccccc3F)CC2)CO1 (stereo not given),-7.29%
18,CCn1c(C)cc(C(=O)N2CCCC(n3nc(C)nc3C)C2)c1C (stereo not given),-0.41%
19,Cc1cnn(CC2CCCN2CC(=O)Nc2cc(C)nn2C)c1 (stereo not given),1.02%
20,O=C(c1ccco1)N1CCC2(CC1)C(=O)NCCN2CC1CC1,-4.05%

row,SMILES,Percent Effect
1,COc1ccc(C(=O)N2C[C@@H](CN3CCOCC3)[C@@H](CO)C2)c(C)c1,6.64%
2,O=C(c1ccc(F)cc1F)N1CC[C@H](O)[C@@H](N2CCOCC2)CC1,3.98%
3,Cc1cnn(C(C)C2CC2)c1NC(=O)c1cnccn1 (stereo not given),0.35%
4,COc1ncc(C2(O)CCN(Cc3ccccc3O)CC2)c(OC)n1,-3.1%
5,CC1CCCN(C(=O)c2cccc(CS(C)(=O)=O)c2)C1 (stereo not given),-0.41%
6,O=C(Nc1cccnc1)[C@H]1C[C@H]2OCC[C@H]2N(C(=O)c2ccsc2)C1,17%
7,CCC1CN(C(=O)c2ccc(Cl)cc2O)CCN1C(C)C (stereo not given),11.5%
8,Cc1cnc(C(=O)N2CCCCC2c2[nH]ncc2S(C)(=O)=O)cn1 (stereo not given),-1.77%
9,CCN1C(=O)CCCC12CCCN(C(=O)c1conc1C)C2 (stereo not given),-0.457%
10,COc1cc(C(=O)N2CCCS2(=O)=O)ccc1C,-3.99%
11,Cc1ncsc1-c1nnc(C2CCN(CC3CCCCC3)CC2)o1,0.443%
12,CCn1cnnc1CNC(=O)N1CCOCC1,2.66%
13,O=C1C(NCc2nnc3n2CCCC3)CCN1c1ccccc1 (stereo not given),7.79%
14,CC(NC(=O)CCn1cncn1)c1nnc2n1CCCCC2 (stereo not given),10.4%
15,CC(=O)N1[C@H](CN(C)C)C[C@@H]2CN(C(=O)c3cccc(F)c3)CC[C@@H]21,-12.8%
16,Cc1ccc(C(N)c2cccc(S(C)(=O)=O)c2)cc1 (stereo not given),5.76%
17,COc1cccc2c1OCC(C(=O)N1CCN(S(C)(=O)=O)CC1)C2 (stereo not given),11.5%
18,Cc1ccc(C(=O)N2C[C@@H](OCC3CCOCC3)[C@H]3OCCC[C@H]32)o1,10.9%
19,CC(Cn1cccn1)NC(=O)N1CCN(Cc2cccs2)CC1 (stereo not given),-3.1%
20,Cc1nc(C2CCCN(C(=O)CO)C2)cc(N2CCOCC2)n1 (stereo not given),-2.45%

# From ChEMBL document CHEMBL3988442, “University of Dundee, Small-Polar-MMV Screening Library” (2021)
